Screening data from PubChem.
SENP8 block-1: SENP8 protease inhibition; Q96LD8; purified SENP8, Z-RLRGG-aminoluciferin cleavage, luminescence; inhibition, % at 10 µM; hit rate 1.2% among 330,000; in the data active = inhibition above about 50%
Target sequence (Q96LD8 whole entry, looked up): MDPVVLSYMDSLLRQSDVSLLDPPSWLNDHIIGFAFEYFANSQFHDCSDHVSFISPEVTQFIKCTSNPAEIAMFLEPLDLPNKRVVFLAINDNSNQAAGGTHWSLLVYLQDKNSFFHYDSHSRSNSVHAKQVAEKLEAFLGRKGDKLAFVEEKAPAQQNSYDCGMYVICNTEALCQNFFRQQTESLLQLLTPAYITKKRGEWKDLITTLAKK
Platelet DG rel: modulates dense granule release in human platelets. human platelet-rich plasma, SFLLRN dense granule ATP release, luminescence. inhibition, %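 (compounds screened at 7.5 µM in platelet-rich plasma)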. hit rate 0.22% among 300,000. AID 1663;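 active = mean replicate score, as percent of positive control, at or above 50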
SENP6 block: SENP6 protease inhibition; Recombinant SENP6 catalytic domain, aminoluciferin luminescence; hit rate 1.8% among 330,000; Q9GZR1; inhibition, % at 10 µM;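 active = inhibition above about 50% at the single tested dose, limit read from the data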;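 note: plate controls were DMSO wells with enzyme for no effect and DMSO wells lacking enzyme for full effect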
SENP8 block-2: blocks human SENP8 cleavage of Nedd8 substrate | recombinant SENP8, Nedd8 substrate fluorescence | inhibition, % at 20 µM | hit rate 0.64% among 360,000 | AID 602440; in the data active = inhibition mostly above about 40%, no sharp cut-off; inactive = mostly below about 27%
SENP7 inh: inhibitors of human SENP7 protease | Q9BQF6 | recombinant SENP7, Z-RLRGG-aminoluciferin luminescence, 40 min | inhibition, % at 5 µM | hit rate 1.5% among 330,000 | AID 434973;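 active = inhibition above about 50% at the single test dose, limit read from the data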;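 note: plate controls were DMSO with enzyme for no effect and no enzyme buffer wells for full effect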
SENP8 conf: confirmation of human SENP8 protease inhibitors | hit rate 40% among 6,200 | inhibition, % at 12.5 µM | shares compounds with SENP7 inh | Recombinant SENP8, Z-RLRGG-aminoluciferin luminescence, 60 min | AID 488912;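 active = mean inhibition across replicates above about 50%, limit read from the data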
SENP6 confirm: confirmation of human SENP6 protease inhibitors; shares compounds with SENP7 inh; AID 488915; inhibition, % at 12.5 µM; hit rate 58% among 6,200; recombinant SENP6, Z-RLRGG-aminoluciferin luminescence
SENP7 conf: human SENP7 inhibition, confirmed. shares compounds with SENP7 inh. recombinant SENP7, Z-RLRGG-aminoluciferin luminescence, 40 min. inhibition, % at 12.5 µM. hit rate 69% among 6,200. AID 488917
Casp3 SENP sel: selectivity test for SENP inhibitors: human caspase-3 inhibition; hit rate 60% among 6,200; shares compounds with SENP7 inh; purified caspase-3, Z-DEVD-aminoluciferin luminescence, 60 min; inhibition, % at 12.5 µM;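 active = mean inhibition above about 50%, limit read from the data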;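 note: plate controls were enzyme with DMSO for no effect and wells without caspase-3 for full effect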
Target sequence (P42574 28-227 limits assumed): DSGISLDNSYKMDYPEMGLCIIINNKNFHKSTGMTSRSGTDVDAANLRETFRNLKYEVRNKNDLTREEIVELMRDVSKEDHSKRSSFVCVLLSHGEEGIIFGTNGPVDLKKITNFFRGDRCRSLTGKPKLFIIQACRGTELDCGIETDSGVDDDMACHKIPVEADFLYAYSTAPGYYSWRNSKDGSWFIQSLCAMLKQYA
SENP luc ctr: luminescence interference (SENP counter-screen); shares compounds with SENP7 inh; Pre-incubated SENP8/Z-RLRGG-aminoluciferin, luciferase luminescence interference; inhibition, % at 12.5 µM; hit rate 39% among 6,200; AID 488919;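 active = mean inhibition above about 50% when retested at one dose, limit read from the data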;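 note: plate controls were DMSO wells with completed reaction for no effect and substrate without enzyme for full effect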
* = called active by the depositor; x = not tested or not shown. Compounds with a hit are over-represented: about 2.4% of the library has one in this group of screens.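 Rule for the calls, unless noted: active = mean inhibition above about 50% in the one-dose retest (limit read from the data); inactive = the rest.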

SMILES	SENP8 block-1	Platelet DG rel	SENP6 block	SENP8 block-2	SENP7 inh	SENP8 conf	SENP6 confirm	SENP7 conf	Casp3 SENP sel	SENP luc ctr
COc1cccc(CN(C)C(=O)Cc2c[nH]c3ccccc23)c1	2	-7	-18	-3	-3	x	x	x	x	x
O=C(NC(=S)Nc1ccc(S(=O)(=O)Nc2nccs2)cc1)c1ccccc1	32	-2	64*	14	-2	60*	59*	80*	61*	61*
COc1cccc(NC(=O)C2(C)CCN2Cc2ccc3ccccc3c2)c1 (centres undefined)	x	x	x	19	x	x	x	x	x	x
C/C(=N\NC(=O)c1cc(Br)ccc1O)c1ccccn1	78*	12	87*	-88	56*	41	85*	84*	91*	29
CCOC(=O)COc1cc(N)c(Cl)cc1Cl	80*	-2	-39	-14	0	2	-1	-4	-1	-6
OC(c1ccc(F)cc1)c1nc(-c2cccs2)cs1 (centres undefined)	x	x	x	11	x	x	x	x	x	x
CCCCC1CCC(c2nc(-c3ccccn3)no2)CC1 (centres undefined)	54*	-1	72*	17	41	11	28	1	25	26
Cc1ccccc1N=Nc1c(C)[nH]n(C(N)=S)c1=O	60*	4	82*	8	40	2	34	37	49	10
Cc1ccc(NC(=O)c2ccccc2O)cc1	28	16	53*	-83	41	55*	51*	78*	61*	66*
Cc1ccc(C(=O)OCC(=O)N2CCc3ccccc32)cc1	-23	-7	5	32	31	x	x	x	x	x
Cc1ccc(Oc2ccc(S(=O)(=O)N3CCOCC3)cc2C(N)=O)cc1C	-5	6	-20	3	16	x	x	x	x	x
N#CC1(NC(=O)Cn2cc(C(F)(F)F)cc(Cl)c2=O)CCCCC1	5	3	-10	-4	-6	x	x	x	x	x
CC(C)C[C@H]1CNC(=S)N1C[C@H]1CCCN1C[C@H](Cc1ccc(O)cc1)N1C[C@H](Cc2ccccc2)N(CC2CCCCCC2)C1=S	x	x	x	20	x	x	x	x	x	x
Cc1ccccc1Cn1nnc(-c2ccc(C(=O)O)cc2)n1	-9	0	-9	0	0	x	x	x	x	x
Cc1csc(NC(=O)c2sccc2C)n1	91*	18	95*	-11	96*	95*	95*	101*	98*	94*
Cc1nc2cc(NC(=O)CCS(=O)(=O)c3ccccc3)ccc2s1	-10	5	-6	22	-7	x	x	x	x	x
O=C(Nc1sc2c(c1C(=O)O)CCCC2)c1ccc(F)cc1	75*	-4	88*	-66	33	88*	86*	94*	80*	78*
Cc1ccc(C=Nc2ccccc2C#N)s1	67*	11	83*	-43	22	48	67*	87*	72*	62*
Cc1cc(C(=O)NC(Cc2ccccc2)C(=O)O)c(C)o1 (centres undefined)	-1	0	-15	24	3	x	x	x	x	x
CCN(CC(=O)NCc1ccc(Cl)cc1)C(=O)c1cc(S(=O)(=O)N2CCOCC2)ccc1C	-3	x	7	-14	2	x	x	x	x	x
O=C(O)c1cccc(Nc2ccnc(Nc3cccc(C(=O)O)c3)n2)c1	90*	x	94*	19	98*	96*	98*	102*	95*	77*
CCCCC(=O)Nc1cccc(NC(=O)c2cccnc2Cl)c1	-4	-1	-15	8	-9	x	x	x	x	x
CN(c1ccccc1)c1nc(N)c([N+](=O)[O-])c(NCCO)n1	-1	-1	6	6	3	x	x	x	x	x
Cc1[nH]n(-c2ccccc2)c(=O)c1N=Nc1ccccc1C(=O)O	1	0	2	27	3	x	x	x	x	x
c1c2c(cc3sc(N4CCCCC4)nc13)OCO2	96*	18	101*	-9	99*	97*	99*	103*	98*	95*
SMILES	SENP8 block-1	Platelet DG rel	SENP6 block	SENP8 block-2	SENP7 inh	SENP8 conf	SENP6 confirm	SENP7 conf	Casp3 SENP sel	SENP luc ctr
Cc1c(C)c2ccc(OCC(=O)Nc3ccc(S(N)(=O)=O)cc3)c(C)c2oc1=O	0	2	0	-281	10	x	x	x	x	x
CN1/C(=C/C(=O)c2cccs2)Sc2ccccc21	84*	-6	90*	-284	83*	94*	94*	102*	94*	92*
COc1cc(C(=O)OCC(=O)c2cc(C)n(CC3CCCO3)c2C)cc(OC)c1C (centres undefined)	7	x	-11	0	-16	x	x	x	x	x
COc1ccc(/C(N)=N/OC(=O)c2cccs2)cc1	58*	0	77*	11	15	64*	74*	95*	75*	82*
CCCCN(C)CCCNC(=O)C1(O)c2ccccc2NC(=O)N1c1ccc(Cl)cc1 (centres undefined)	6	6	4	7	11	x	x	x	x	x
c1cc2c3c(cccc3c1)C(N1CCCCC1)=N2	36	-6	69*	-240	13	-9	-5	-9	3	3
O=C(Nc1ccc([N+](=O)[O-])cc1)Nn1cnnc1	-16	-2	0	6	-8	x	x	x	x	x
Cc1ccc2c(c1)COc1c3ccc(C(=O)N4CCCCC4)cc3nn1-2	81*	1	84*	-33	80*	45	87*	96*	86*	18
O=C(Nc1ccc2c(c1)OCO2)c1cnc(Cl)c(Cl)c1	45	x	59*	8	61*	4	52*	85*	69*	10
CCOC(=O)Nc1ccc2c(c1)OCO2	-11	3	-32	6	-6	x	x	x	x	x
COc1cccc(NC(=O)c2ccccc2F)c1	49	x	51*	-7	45	25	19	67*	72*	53*
CCOC(=O)c1cccc(NC(=O)c2cc(C)nn2-c2ccccc2)c1	-1	-1	-5	13	-3	x	x	x	x	x
CC(=O)c1sc(NC(=O)c2ccc3c(c2)OCO3)nc1C	70*	9	80*	-35	82*	63*	77*	95*	88*	77*
Cc1ccccc1OCCNc1cc(N2CC(C)NC(C)C2)ccc1[N+](=O)[O-] (centres undefined)	-7	-5	-22	25	-4	x	x	x	x	x
Cc1ccc2[nH]c(-c3cccc(N)c3)cc2c1	56*	6	16	-304	70*	57*	77*	94*	32	53*
COc1cccc2cc(C(=O)c3ccccc3)oc12	61*	3	73*	6	62*	-8	60*	84*	61*	64*
CCOC(=O)c1sc(NC(=O)Nc2ccccc2F)nc1C	67*	8	77*	-10	93*	17	23	62*	62*	16
